# Source: PubChem BioAssay
# TGFb inhibitor = blocks TGF-b signaling. HepG2 CAGA-GFP TGF-b/SMAD3 reporter, GFP fluorescence, 18 h; TGF-beta stimulated, 500 pg/mL final. AID 588855. actives 1.2% (n = 410,000). Potency, µM (titrated, usually from 46.1 µM), for the others: top-dose activity, negative = inhibition, hits mostly inhibitors; further: potency means the concentration at half of the fitted maximal effect; on the % scale 0 is the no-effect control and ±100 the full control effect; nearly all actives have a fitted effect of over 65% in size
#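 HEPG2 CAGA-GFP cells (1000/well, DMEM with 1% FBS) were pre-incubated 2 h at 37 degrees C, given compound by pin tool, then stimulated with TGF-beta at 500 pg/mL final for 18 h before per-cell GFP fluorescence imaging.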
# uPA surface inh = cell surface uPA generation inhibition; cell surface uPA generation assay, qHTS; Potency, µM (highest dose often 38.3 µM), for inactives: at the highest dose activity change, negative = inhibition, actives largely listed as inhibitors; actives 0.31% (n = 330,000); active means well fitted inhibition curve with a large enough effect; inconclusive means small, poorly fitted or top-dose-only effect; inactive means no such curve, though single readings can be large or run the other way; tested in mouse RAW 264.7 cells; further: potency means the concentration at half of the fitted maximal effect; on the % scale 0 is the no-effect control and ±100 the full control effect; nearly all actives have a fitted effect of over 55% in size
# Giardia killer = Giardia lamblia killing | Giardia lamblia trophozoite viability | activity change, % at 7.66 µM, hits read low | actives 0.15% (n = 340,000) | AID 540267; in the data active means activity change below about -80%; inconclusive means between about -30% and that limit;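 further: parasites exposed to compound for two days anaerobically before the ATP read; on the % scale 0 is the no-effect control and ±100 the full control effect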
#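 Killing of trophozoites was scored by loss of ATP luminescence after a 48 hrs anaerobic exposure to compounds at 37 deg C, using 100 cells per well.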
# ATXN viability = cell viability loss in ATXN counter-screen; Potency, µM (top dose mostly 56.7 µM), hits mostly cytotoxic; AID 651635; actives 0.49% (n = 400,000); S2 cells (HEK-293 line with an ATXN2-luciferase reporter) viability, CellTiter-Fluor protease fluorescence, 24 h; further: potency means the concentration at half of the fitted maximal effect; nearly all actives have a fitted effect of over 40% in size
# HepG2 tox = kills HepG2 cells in TGF-b inhibitor counter-screen; Potency, µM (highest dose often 46.1 µM), for the others: at the top dose activity change, negative = cytotoxicity, hits mostly cytotoxic; AID 588856; HepG2 CAGA-GFP viability, ATP luminescence, 18 h; actives 0.76% (n = 410,000); further: potency means the concentration at half of the fitted maximal effect
#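 HepG2 CAGA-GFP cells (1000/well, DMEM with 1% FBS) received compound, then TGF-beta at 500 pg/mL final, and were incubated 18 hours at 37 degrees C. Viability was read by CellTiter-Glo luminescence. Media-only wells were set as complete cell-killing and DMSO as no toxicity.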
# ATXN2 expr inh = inhibitors of ATXN2 expression | actives 0.72% (n = 360,000) | Potency, µM (top dose mostly 57 µM), for inactives: at the top dose activity change, negative = inhibition, hits mostly inhibitors | HEK-293 ATXN2-luciferase reporter, luminescence, 24 h | AID 1745845; further: potency means the concentration at half of the fitted maximal effect; on the % scale 0 is the no-effect control and ±100 the full control effect; nearly all actives have a fitted effect of over 55% in size
#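 ATXN2-luciferase reporter cells (luciferase flanked by upstream and downstream ATXN2 gene portions) were treated 24 h at 37 °C with compounds at up to 57 uM. SteadyGlo luminescence gave expression; GF-AFC fluorescence gave viability.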
# Numbers without * were called inactive; i = inactive; ? = inconclusive; nt = no result given; ! = a repeat was not active; [ ] = dose if it differs, or a comment. Most compounds without a hit are left out; they make up all but 2.6% or so of the library. Unless noted, the call rests on the fitted dose curve; in most records, active means well fitted curve in the direction sought with a large enough effect; inconclusive means small, poorly fitted or top-dose-only effect, or another doubt; inactive means no such curve, though single readings can be large; an effect the other way counts as inactive or inconclusive.
SMILES,TGFb inhibitor,uPA surface inh,Giardia killer,ATXN viability,HepG2 tox,ATXN2 expr inh
CCOC(=O)[C@]12Cc3cc(C)ccc3[C@H]1N(Cc1ccccc1)C(=O)c1cc(F)c(F)cc12,nt,nt,nt,15.8µM*,nt,17.8µM*
O=Cc1cn(Cc2c(F)cccc2Cl)c2ccccc12,3.55µM*,?,15.4,?,-5.8%,nt
O=C(CN1CC=C(c2ccccc2)CC1)Nc1cc(Cl)ccc1Cl,12.6µM*,1.0%,-21.7,i,-11.2%,-1.5%
Cc1cc(-c2ccccc2)n(-c2cc(N/N=C/c3ccccc3O)ncn2)n1,?,10µM*,-14.1,?,-11.5%,?
Clc1cccc(Cl)c1/C=C/c1ccn[nH]1,-12.9%,?,-29.8,i,-34.4%,-12.3%
COc1ccc2nc(N3CCN(C(=O)CS(=O)(=O)c4ccc(C)cc4)CC3)sc2c1,?,nt,nt,nt,-9.2%,nt
ClCCN1CCCC1,nt,nt,nt,i,nt,8.2%
Cc1cccc(Cn2cc(C=O)c3ccccc32)c1,1.12µM*,-6.2%,6.3,i,-34.8%,?
Cc1ccc2c(c1)C1CN(C)CCC1N2 (stereo not given),nt,nt,nt,i,nt,-1.0%[25.6 µM]
CC(Cc1ccccc1)NCCCCl (stereo not given),nt,nt,nt,i,nt,-7.7%
O=C(Nc1ccc(Br)cc1)c1cccc(S(=O)(=O)N2CCc3ccccc32)c1,?,nt,nt,i,-21.2%,?
Cc1ccc(S(=O)(=O)N(C)C[C@H]2Oc3c(NC(=O)Nc4cccc5ccccc45)cccc3C(=O)N([C@@H](C)CO)C[C@@H]2C)cc1,?,?,5.4,?,-4.2%,?
Cc1ccccc1C1CC(=O)Nc2ccc3ccccc3c21 (stereo not given),12.6µM*,nt,nt,?,-24.7%,-21.5%
CC1CC(=O)c2c(cc3c(-c4c(O)cc(O)c5c(O)c6c(cc45)OC(C)CC6=O)c(O)cc(O)c3c2O)O1 (stereo not given),?,?,?,i,-103.2%,20µM*
C=C1C(=O)O[C@@H]2C[C@@H](C)[C@@H]3C=CC(=O)[C@@]3(C)[C@@H](O)[C@H]12,3.98µM*,-74.3%,-2.7,nt,11.2µM*,1.78µM*
COc1ccc(S(=O)(=O)N(C)C[C@H]2OCCCC[C@@H](C)Oc3ccc(N(C)C)cc3C(=O)N([C@H](C)CO)C[C@@H]2C)cc1,-6.3%,nt,nt,?,-11.0%,-11.9%
COc1ccc(Cn2c(O)c(/C=N/NC(=O)c3ccccc3)c(=O)[nH]c2=O)cc1,2.4%,-10.9%,0.9,i,4.1%,-0.8%
CCOC(=O)C1CCCN(c2ccc([N+](=O)[O-])c3nonc23)C1 (stereo not given),37.4%,-6.5%,-94.8*,i,-9.6%,1.5%[11.3 µM]
O=C(NCc1ccc(Cl)cc1)C1CCN(C(=O)c2cnn(-c3ccccc3)c2-n2cccc2)CC1,?,nt,nt,i,-27.8%,?
CCCOc1ccc(C(=O)CCC(=O)NNC(=O)c2ccncc2)cc1,?,0.5%,-5.7,?,6.2%,2.3%
O=C1NC(=O)N(Cc2ccccc2)C(=O)/C1=C/C=C/c1ccco1,11.2µM*,?,-11.3,20µM*,-17.5%,?
NC(N)=Nc1ccc2[nH]c3c(c2c1)C[C@@]1(O)[C@H]2Cc4ccc(O)c5c4[C@@]1(CCN2CC1CC1)[C@H]3O5,14.1µM*!,-25.1%,-13.9,?,-52.6%,-10.1%
O=C1NC(=O)N(c2ccccc2)C(=O)/C1=C/c1ccc(Sc2ccccc2)o1,23.0%,nt,3.9,?,-3.5%,25.1µM*
O=c1[nH]c2ccccc2n1C1CCN(C(CCc2ccccc2)c2nnnn2-c2ccc3c(c2)OCCO3)CC1 (stereo not given),?,nt,nt,nt,-18.2%,7.94µM*
CCCCn1c(=O)c(C(=O)NCc2ccccc2OC)c(O)c2ccccc21,7.9%,-4.0%,?,i,4.8%,-17.5%
